The supplement of paper PMC13380429

System: Vero E6 infected with SARS-CoV-2
Assay: inhibition of SARS-CoV-2 cytopathic effect; higher = more antiviral protection, active = above 15
Conditions: 48 h

Measured: inhibition of SARS-CoV-2 cytopathic effect

Oc1ccc2c3c1O[C@H]1c4[nH]c5c(c4C[C@@]4(O)[C@@H](C2)N(CC2CC2)CC[C@]314)C[C@@]1(O)[C@H]2Cc3ccc(O)c4c3[C@@]1(CCN2CC1CC1)[C@H]5O4 [nor-binaltorphimine]
inactive: 1 nM 1.48% | 8.33 nM 0.42% | 100 nM 2.76% | 833.33 nM 1.16% | 10000 nM -1.05%

CNc1ncc2cc(-c3cc(NC(=O)NCCC(C)(C)C)c(F)cc3C)c(C)nc2n1
inactive: 1 nM 0.87% | 8.33 nM 1.85% | 100 nM 5.54% | 833.33 nM -4.43% | 10000 nM -8.15%

CCn1c(=O)c(-c2ccc(Cl)cc2Cl)cc2cnc(Nc3ccc(N4CCNCC4)c(F)c3)nc21
inactive: 1 nM -1.29% | 8.33 nM -2.53% | 100 nM -1.93% | 833.33 nM -6.85% | 10000 nM -4.65%

O=C(O)c1c(Cl)c(Cl)c(Cl)c(Cl)c1-c1c2cc(I)c(=O)c(I)c-2oc2c(I)c(O)c(I)cc12 [rose-bengal]
inactive: 1 nM -2.56% | 8.33 nM -2.17% | 100 nM 1.8% | 833.33 nM -2.12% | 10000 nM -13.9%

Cc1cc(C)c(N(Cc2ccccc2)S(=O)(=O)c2ccc(OCCNC(=O)c3cc4ccccc4o3)cc2)c(C(=O)NO)c1
inactive: 1 nM -0.99% | 8.33 nM 0.92% | 100 nM -1.74% | 833.33 nM -1.22% | 10000 nM -6.93%

COc1ccccc1OCC(O)CO (stereo not given) [guaifenesin]
inactive: 1 nM 1.29% | 8.33 nM 1.07% | 100 nM 0% | 833.33 nM 0.99% | 10000 nM 0.94%

Cn1cc(C(=O)c2cccc3ccccc23)cc1C(=O)O [napirimus]
inactive: 1 nM -0.4% | 8.33 nM -1.83% | 100 nM 0.36% | 833.33 nM -1.9% | 10000 nM 1.11%

Nc1ncnc2c1ncn2[C@@H]1O[C@H](CO)[C@@H](O)[C@H]1O [adenosine]
inactive: 1 nM 2.02% | 8.33 nM 3.5% | 100 nM 0.67% | 833.33 nM -1.84% | 10000 nM 1.06%

CC1=C(/C=C/C(C)=C/C=C/C(C)=C/C=C/C=C(C)/C=C/C=C(C)/C=C/C2=C(C)C(=O)[C@@H](O)CC2(C)C)C(C)(C)C[C@H](O)C1=O [astaxanthin]
inactive: 1 nM -9.22% | 8.33 nM -11% | 100 nM -9.1% | 833.33 nM -8.76% | 10000 nM -11.5%

Cc1ccc(S(=O)(=O)c2ccc([N+](=O)[O-])o2)cc1
inactive: 1 nM 0.14% | 8.33 nM 0.39% | 100 nM 2.55% | 833.33 nM 13.5% | 10000 nM -21.6%

NS(=O)(=O)c1cc2c(cc1Cl)NCNS2(=O)=O [hydrochlorothiazide]
inactive: 1 nM 3.33% | 8.33 nM 0.33% | 100 nM 0.49% | 833.33 nM 0.84% | 10000 nM -1.16%

OCCNC1CCCc2c1[nH]c1ccc(-c3ccccc3)cc21 (stereo not given) [casin]
inactive: 1 nM -1.66% | 8.33 nM 3% | 100 nM 1.22% | 833.33 nM -2.43% | 10000 nM 14.4%

CC1(C)O[C@@H]2[C@@H](CO[C@@]3(COS(N)(=O)=O)OC(C)(C)O[C@@H]23)O1 [topiramate]
inactive: 1 nM -1.19% | 8.33 nM 1.71% | 100 nM -2.21% | 833.33 nM 0.74% | 10000 nM -0.18%

CN(C)[C@@H]1C(O)=C(C(N)=O)C(=O)[C@@]2(O)C(O)=C3C(=O)c4c(O)ccc(Cl)c4[C@@](C)(O)[C@H]3C[C@@H]12
inactive: 1 nM 0.81% | 8.33 nM 3.66% | 100 nM 0.73% | 833.33 nM 1.21% | 10000 nM -0.28%

CCC(CC)[C@H](NC(C)=O)[C@@H]1[C@H](O)[C@@H](C(=O)O)C[C@H]1NC(=N)N [peramivir]
inactive: 1 nM -2.46% | 8.33 nM -0.07% | 100 nM 0.34% | 833.33 nM 0.01% | 10000 nM -0.82%

CC(=O)OCC1=C(C(=O)O)N2C(=O)[C@@H](NC(=O)Cc3cccs3)[C@H]2SC1 [cephalothin]
inactive: 1 nM 0.91% | 8.33 nM 2.69% | 100 nM 1.37% | 833.33 nM -0.06% | 10000 nM 1.33%

NC1CCN(c2nc3c(cc2F)c(=O)c(C(=O)O)cn3-c2ccc(F)cc2F)C1 (stereo not given) [tosufloxacin]
inactive: 1 nM -2.93% | 8.33 nM 0.34% | 100 nM -3.49% | 833.33 nM -3.32% | 10000 nM -0.08%

O=C(O)c1ccc(N2C(=O)/C(=C/c3ccc(-c4ccc([N+](=O)[O-])cc4)o3)C=C2c2ccccc2)cc1
inactive: 1 nM -2.98% | 8.33 nM -0.14% | 100 nM 1.72% | 833.33 nM -6.51% | 10000 nM -0.18%

Cc1n[nH]c(C)c1Cc1sc2c(c1C(=O)N1C[C@H](O)CO1)c(=O)n(C)c(=O)n2CC(C)C
inactive: 1 nM 1.42% | 8.33 nM 3.88% | 100 nM 0.66% | 833.33 nM 1.3% | 10000 nM 1.69%

c1ccc(C2CC2)c(OCC2=NCCN2)c1 [cirazoline]
inactive: 1 nM -0.75% | 8.33 nM 0.31% | 100 nM -8.08% | 833.33 nM 0.87% | 10000 nM -3.99%

c1ccc(Oc2cccnc2)cc1
inactive: 1 nM 2.35% | 8.33 nM 1.64% | 100 nM 1.02% | 833.33 nM 2.24% | 10000 nM 1.23%

CC1=C(C(=O)OC2CCCCC2)C(c2ccc([N+](=O)[O-])cc2)C2=C(CC(C)(C)CC2=O)N1 (stereo not given)
inactive: 1 nM -1.14% | 8.33 nM -1.2% | 100 nM -1.86% | 833.33 nM 1.14%
active: 10000 nM 23.1%

O=S(=O)(O)Oc1ccc(C(c2ccc(OS(=O)(=O)O)cc2)c2ccccn2)cc1 [sodium-picosulfate]
inactive: 1 nM -1.14% | 8.33 nM -0.13% | 100 nM 0.34% | 833.33 nM 5.9% | 10000 nM -5.74%

CN(C)C(=O)n1nnnc1Cc1ccc(-c2ccccc2)cc1
inactive: 1 nM -1.07% | 8.33 nM 2.48% | 100 nM 0.66% | 833.33 nM 2.07% | 10000 nM 1.15%

COc1cc(NC(=O)c2ccccn2)ccc1Cl
inactive: 1 nM -0.99% | 8.33 nM -1.87% | 100 nM 1.63% | 833.33 nM 2.18% | 10000 nM 1.18%

Oc1cc2c(cc1O)[C@H](Cc1cccc3ccccc13)NCC2
inactive: 1 nM 1.2% | 8.33 nM -0.02% | 100 nM -0.84% | 833.33 nM -0.78% | 10000 nM -2.59%

C=CC(=O)O [acrylate]
inactive: 1 nM 0.49% | 8.33 nM -3.42% | 100 nM -3.82% | 833.33 nM 4.25% | 10000 nM -1.97%

O=C(O)[C@H](CC(=O)N1C[C@H]2CCCC[C@H]2C1)Cc1ccccc1 [mitiglinide]
inactive: 1 nM -0.3% | 8.33 nM -1.42% | 100 nM -1.04% | 833.33 nM -1.17% | 10000 nM 1.67%

c1ccc2sc(SNC3CCCCC3)nc2c1 [N-cyclohexyl-2-benzothiazolesulfenamide]
inactive: 1 nM 2.74% | 8.33 nM 0.54% | 100 nM -0.9% | 833.33 nM -0.46% | 10000 nM -3.64%

NCc1c[nH]c(=S)n1[C@H]1CCc2c(F)cc(F)cc2C1 [nepicastat]
inactive: 1 nM -0.64% | 8.33 nM 1.63% | 100 nM 2.16% | 833.33 nM 0.6% | 10000 nM -0.04%

COc1cc(N)c(Cl)cc1C(=O)N[C@@H]1CCN(CCCOc2ccc(F)cc2)C[C@@H]1OC (racemic) [cisapride]
inactive: 1 nM -0.68% | 8.33 nM -0.92% | 100 nM 1.02% | 833.33 nM 2.56% | 10000 nM -4.6%

COC1CCN(C(=O)c2cc(Cc3n[nH]c(=O)c4ccccc34)ccc2F)CC1
inactive: 1 nM -0.72% | 8.33 nM 7.33% | 100 nM 4.58% | 833.33 nM 3.41% | 10000 nM 4.58%

C[C@@H]1O[C@@H](O[C@@H]2[C@@H](O)[C@H](OCCc3ccc(O)c(O)c3)O[C@H](CO)[C@H]2OC(=O)/C=C/c2ccc(O)c(O)c2)[C@H](O)[C@H](O)[C@H]1O [verbascoside]
inactive: 1 nM -0.06% | 8.33 nM -0.95% | 100 nM 0.7% | 833.33 nM -1.19% | 10000 nM -1.48%

CCC(CC)Nc1nc(C)c(-c2ccc(OC(F)(F)F)cc2OC)nc1OC
inactive: 1 nM 1.38% | 8.33 nM 3.16% | 100 nM 1.61% | 833.33 nM 0.57% | 10000 nM -0.01%

Cc1cccc(C(=O)O)c1O [hydroxytoluic-acid]
inactive: 1 nM -9.06% | 8.33 nM -7.41% | 100 nM -5.24% | 833.33 nM -2.47% | 10000 nM -10.5%

CCCN1C[C@H](CSC)C[C@@H]2c3cccc4[nH]cc(c34)C[C@H]21 [pergolide]
inactive: 1 nM -0.15% | 8.33 nM -0.75% | 100 nM 0.68% | 833.33 nM 0.65% | 10000 nM -1.92%

CN(C)[C@@H]1C(O)=C(C(N)=O)C(=O)[C@@]2(O)C(O)=C3C(=O)c4c(O)cccc4[C@@](C)(O)[C@H]3C[C@@H]12 [tetracycline]
inactive: 1 nM 1.65% | 8.33 nM 1.27% | 100 nM -0.37% | 833.33 nM -0.82% | 10000 nM 1.35%

NCC1(CC(=O)O)CCCCC1 [gabapentin]
inactive: 1 nM -2.49% | 8.33 nM 2.99% | 100 nM -2.14% | 833.33 nM 0.15% | 10000 nM 2.27%
